Tests used:
Experiment in all cases: DAPPL (digital affinity profiling via proximity ligation, sequencing); 10 mM Tris-HCl pH 7.5, 50 mM NaCl, 1 mM DTT, 4% glycerol, room temperature, 30 min; GST-TFs on glutathione beads, 16-mer random dsDNA library, 0.1% formaldehyde crosslink after washing; high values mean tight binding
FEV = target: T1, FEV (Homo sapiens, UniProt Q99581 1-238); conditions: protein: recombinant; tags: N-terminal GST; dsDNA, one strand shown
T1 sequence: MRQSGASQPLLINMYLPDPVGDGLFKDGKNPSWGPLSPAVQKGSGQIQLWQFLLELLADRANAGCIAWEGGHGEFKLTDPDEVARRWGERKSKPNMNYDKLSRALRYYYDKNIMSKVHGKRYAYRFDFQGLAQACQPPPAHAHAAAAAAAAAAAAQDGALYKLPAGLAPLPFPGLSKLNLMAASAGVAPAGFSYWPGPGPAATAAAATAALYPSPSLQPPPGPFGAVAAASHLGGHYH
Summary of the method: (§1)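 Binding signal is given per hexamer as its read frequency for a factor divided by its frequency in the tag-only sample. GST-fused human transcription factors were expressed in yeast, captured on glutathione beads, barcoded with DNA and pooled with that sample, then incubated with 200 nmole of a 16-mer random double-stranded DNA library in Tris/NaCl/DTT/glycerol buffer for 30 min at room temperature. The pools were then washed, crosslinked, proximity-ligated, amplified by PCR and sequenced on an Illumina NextSeq500.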

ETV5 = ETV5 (Homo sapiens, UniProt P41161 1-510); conditions: protein: recombinant; tags: N-terminal GST; dsDNA, one strand shown
Summary of the method: as §1

HSF1 = HSF1 (Homo sapiens, UniProt Q00613 1-529); conditions: protein: recombinant; tags: N-terminal GST; chain copies: 3; dsDNA, one strand shown
Summary of the method: as §1

SPIC = target: T2, SPIC (Homo sapiens, UniProt Q8N5J4 1-248); conditions: protein: recombinant; tags: N-terminal GST; dsDNA, one strand shown
T2 sequence: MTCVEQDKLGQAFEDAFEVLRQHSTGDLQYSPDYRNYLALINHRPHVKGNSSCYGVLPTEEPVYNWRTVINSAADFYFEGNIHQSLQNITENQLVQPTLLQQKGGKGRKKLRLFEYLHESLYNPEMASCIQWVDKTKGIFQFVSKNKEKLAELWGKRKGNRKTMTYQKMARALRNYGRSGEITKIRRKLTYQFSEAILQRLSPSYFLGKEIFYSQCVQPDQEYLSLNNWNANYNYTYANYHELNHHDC
Summary of the method: as §1

ELF4 = ELF4 (Homo sapiens, UniProt Q99607 1-663); conditions: protein: recombinant; tags: N-terminal GST; dsDNA, one strand shown
Summary of the method: as §1

ELK4 = target: T3, ELK4 (Homo sapiens, UniProt P28324-2 1-405); conditions: protein: recombinant; tags: N-terminal GST; dsDNA, one strand shown
T3 sequence: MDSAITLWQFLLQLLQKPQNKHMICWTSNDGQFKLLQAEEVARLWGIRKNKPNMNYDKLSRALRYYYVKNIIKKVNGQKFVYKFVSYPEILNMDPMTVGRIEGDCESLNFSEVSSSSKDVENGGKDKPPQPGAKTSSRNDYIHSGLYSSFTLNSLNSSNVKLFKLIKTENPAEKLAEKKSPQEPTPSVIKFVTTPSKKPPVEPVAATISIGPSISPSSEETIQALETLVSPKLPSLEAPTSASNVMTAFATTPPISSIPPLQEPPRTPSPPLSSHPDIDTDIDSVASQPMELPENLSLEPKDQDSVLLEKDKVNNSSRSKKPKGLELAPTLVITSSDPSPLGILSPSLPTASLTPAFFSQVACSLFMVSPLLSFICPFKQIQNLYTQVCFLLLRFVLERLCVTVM
Summary of the method: as §1

ETV2 = target: T4, ETV2 (Homo sapiens, UniProt O00321 1-342); conditions: protein: recombinant; tags: N-terminal GST; dsDNA, one strand shown
T4 sequence: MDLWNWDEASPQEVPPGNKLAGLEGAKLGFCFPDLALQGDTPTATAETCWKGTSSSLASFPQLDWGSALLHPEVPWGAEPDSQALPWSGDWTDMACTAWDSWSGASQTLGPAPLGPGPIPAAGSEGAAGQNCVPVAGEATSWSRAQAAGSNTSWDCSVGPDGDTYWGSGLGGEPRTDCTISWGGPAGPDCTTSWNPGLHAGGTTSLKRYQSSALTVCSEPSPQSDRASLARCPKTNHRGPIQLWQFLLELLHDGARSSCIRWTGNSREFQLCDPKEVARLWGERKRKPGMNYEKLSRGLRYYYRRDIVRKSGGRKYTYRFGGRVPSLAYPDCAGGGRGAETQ
Summary of the method: as §1

ELF3 = target: T5, ELF3 (Homo sapiens, UniProt P78545 1-371); conditions: protein: recombinant; tags: N-terminal GST; dsDNA, one strand shown
T5 sequence: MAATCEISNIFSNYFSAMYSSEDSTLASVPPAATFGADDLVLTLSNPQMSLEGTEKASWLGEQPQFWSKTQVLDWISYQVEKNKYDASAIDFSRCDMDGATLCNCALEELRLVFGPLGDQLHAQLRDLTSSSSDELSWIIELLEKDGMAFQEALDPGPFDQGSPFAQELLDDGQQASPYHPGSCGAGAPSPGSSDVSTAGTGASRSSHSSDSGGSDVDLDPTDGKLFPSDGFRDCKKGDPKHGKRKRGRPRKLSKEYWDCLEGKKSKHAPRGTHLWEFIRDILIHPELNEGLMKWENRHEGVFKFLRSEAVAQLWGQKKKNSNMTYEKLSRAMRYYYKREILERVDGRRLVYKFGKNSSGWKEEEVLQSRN
Summary of the method: as §1

CRX = CRX (Homo sapiens, UniProt O43186 1-299); conditions: protein: recombinant; tags: N-terminal GST; dsDNA, one strand shown
Summary of the method: as §1

ETV1 = ETV1 (Homo sapiens, UniProt P50549 1-477); conditions: protein: recombinant; tags: N-terminal GST; dsDNA, one strand shown
Summary of the method: as §1

ERF = target: T6, ERF (Homo sapiens, UniProt P50548 1-548); conditions: protein: recombinant; tags: N-terminal GST; dsDNA, one strand shown
T6 sequence: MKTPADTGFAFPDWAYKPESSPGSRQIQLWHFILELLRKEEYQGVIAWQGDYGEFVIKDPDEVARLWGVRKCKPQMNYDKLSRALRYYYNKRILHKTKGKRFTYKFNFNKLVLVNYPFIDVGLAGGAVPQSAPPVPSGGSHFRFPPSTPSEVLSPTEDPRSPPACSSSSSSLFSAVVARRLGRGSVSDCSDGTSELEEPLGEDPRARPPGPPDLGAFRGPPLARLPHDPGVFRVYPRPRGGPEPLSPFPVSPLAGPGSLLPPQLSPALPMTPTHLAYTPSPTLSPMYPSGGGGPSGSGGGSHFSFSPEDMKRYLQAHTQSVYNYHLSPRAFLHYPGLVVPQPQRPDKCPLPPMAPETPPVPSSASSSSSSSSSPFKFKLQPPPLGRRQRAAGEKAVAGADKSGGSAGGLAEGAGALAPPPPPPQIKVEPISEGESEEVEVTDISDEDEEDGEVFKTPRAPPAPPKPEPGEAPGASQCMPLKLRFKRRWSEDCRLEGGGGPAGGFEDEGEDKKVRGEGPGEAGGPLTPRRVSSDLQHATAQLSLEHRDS
Summary of the method: as §1

ETV3L = target: T7, ETV3L (Homo sapiens, UniProt Q6ZN32 1-361); conditions: protein: recombinant; tags: N-terminal GST; dsDNA, one strand shown
T7 sequence: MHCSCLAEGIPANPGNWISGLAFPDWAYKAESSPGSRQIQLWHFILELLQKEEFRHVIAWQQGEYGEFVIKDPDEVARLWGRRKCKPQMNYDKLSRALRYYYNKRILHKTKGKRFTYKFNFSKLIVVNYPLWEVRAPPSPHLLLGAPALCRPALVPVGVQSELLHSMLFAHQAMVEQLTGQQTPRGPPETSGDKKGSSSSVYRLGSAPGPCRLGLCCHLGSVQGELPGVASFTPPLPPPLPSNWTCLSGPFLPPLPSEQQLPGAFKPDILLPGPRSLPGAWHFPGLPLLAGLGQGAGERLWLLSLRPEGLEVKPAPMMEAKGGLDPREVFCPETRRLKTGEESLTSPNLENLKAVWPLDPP
Summary of the method: as §1

ETS2 = target: T8, ETS2 (Homo sapiens, UniProt P15036 1-469); conditions: protein: recombinant; tags: N-terminal GST; dsDNA, one strand shown
T8 sequence: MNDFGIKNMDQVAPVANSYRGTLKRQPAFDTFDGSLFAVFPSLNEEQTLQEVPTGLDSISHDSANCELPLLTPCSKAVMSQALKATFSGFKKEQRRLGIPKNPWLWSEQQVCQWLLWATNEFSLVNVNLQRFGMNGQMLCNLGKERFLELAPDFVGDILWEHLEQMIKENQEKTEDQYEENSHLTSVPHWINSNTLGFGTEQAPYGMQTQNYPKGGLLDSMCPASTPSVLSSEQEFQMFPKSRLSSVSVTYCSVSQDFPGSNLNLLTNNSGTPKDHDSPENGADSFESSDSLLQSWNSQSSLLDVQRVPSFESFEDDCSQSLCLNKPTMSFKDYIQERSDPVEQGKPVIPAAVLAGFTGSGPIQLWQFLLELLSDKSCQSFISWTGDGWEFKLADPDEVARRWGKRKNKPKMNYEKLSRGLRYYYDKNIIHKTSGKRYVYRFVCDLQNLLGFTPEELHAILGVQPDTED
Summary of the method: as §1

SPDEF = target: T9, SPDEF (Homo sapiens, UniProt O95238 1-335); conditions: protein: recombinant; tags: N-terminal GST; dsDNA, one strand shown
T9 sequence: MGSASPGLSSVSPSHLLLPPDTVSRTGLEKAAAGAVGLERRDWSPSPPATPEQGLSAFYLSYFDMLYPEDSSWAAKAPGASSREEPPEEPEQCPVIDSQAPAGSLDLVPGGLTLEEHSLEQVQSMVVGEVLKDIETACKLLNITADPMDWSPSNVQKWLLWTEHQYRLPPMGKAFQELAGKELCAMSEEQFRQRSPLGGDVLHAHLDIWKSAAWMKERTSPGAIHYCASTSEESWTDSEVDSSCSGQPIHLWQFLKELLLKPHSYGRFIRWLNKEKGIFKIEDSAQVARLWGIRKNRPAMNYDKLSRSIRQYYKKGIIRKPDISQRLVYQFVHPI
Summary of the method: as §1

ETV7 = target: T10, ETV7 (Homo sapiens, UniProt Q9Y603 1-341); conditions: protein: recombinant; tags: N-terminal GST; dsDNA, one strand shown
T10 sequence: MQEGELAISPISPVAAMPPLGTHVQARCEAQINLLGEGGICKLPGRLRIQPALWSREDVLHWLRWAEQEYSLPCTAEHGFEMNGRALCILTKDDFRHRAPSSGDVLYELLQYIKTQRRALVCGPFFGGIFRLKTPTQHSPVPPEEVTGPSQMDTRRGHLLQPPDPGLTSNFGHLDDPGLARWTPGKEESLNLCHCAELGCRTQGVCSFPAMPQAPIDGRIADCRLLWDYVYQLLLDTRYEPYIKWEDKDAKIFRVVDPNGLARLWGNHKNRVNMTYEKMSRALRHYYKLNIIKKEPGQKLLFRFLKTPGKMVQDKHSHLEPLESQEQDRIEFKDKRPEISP
Summary of the method: as §1

ELF5 = target: T11, ELF5 (Homo sapiens, UniProt Q9UKW6-2 1-255); conditions: protein: recombinant; tags: N-terminal GST; dsDNA, one strand shown
T11 sequence: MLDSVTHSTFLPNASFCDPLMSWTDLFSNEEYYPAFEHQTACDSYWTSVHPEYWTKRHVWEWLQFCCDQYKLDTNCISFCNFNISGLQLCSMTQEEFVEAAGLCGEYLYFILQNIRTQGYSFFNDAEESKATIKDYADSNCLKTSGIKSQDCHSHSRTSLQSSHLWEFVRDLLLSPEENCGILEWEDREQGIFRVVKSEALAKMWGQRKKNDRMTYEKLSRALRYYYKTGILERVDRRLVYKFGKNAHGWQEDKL
Summary of the method: as §1

ETV3 = target: T12, ETV3 (Homo sapiens, UniProt P41162-2 1-143); conditions: protein: recombinant; tags: N-terminal GST; dsDNA, one strand shown
T12 sequence: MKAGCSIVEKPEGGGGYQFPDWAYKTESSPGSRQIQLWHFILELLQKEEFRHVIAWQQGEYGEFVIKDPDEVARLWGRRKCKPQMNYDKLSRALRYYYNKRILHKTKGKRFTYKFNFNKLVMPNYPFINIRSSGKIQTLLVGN
Summary of the method: as §1

ETV6 = ETV6 (Homo sapiens, UniProt P41212 1-452); conditions: protein: recombinant; tags: N-terminal GST; dsDNA, one strand shown
Summary of the method: as §1

Sequence of ELF4 (Q99607 whole entry): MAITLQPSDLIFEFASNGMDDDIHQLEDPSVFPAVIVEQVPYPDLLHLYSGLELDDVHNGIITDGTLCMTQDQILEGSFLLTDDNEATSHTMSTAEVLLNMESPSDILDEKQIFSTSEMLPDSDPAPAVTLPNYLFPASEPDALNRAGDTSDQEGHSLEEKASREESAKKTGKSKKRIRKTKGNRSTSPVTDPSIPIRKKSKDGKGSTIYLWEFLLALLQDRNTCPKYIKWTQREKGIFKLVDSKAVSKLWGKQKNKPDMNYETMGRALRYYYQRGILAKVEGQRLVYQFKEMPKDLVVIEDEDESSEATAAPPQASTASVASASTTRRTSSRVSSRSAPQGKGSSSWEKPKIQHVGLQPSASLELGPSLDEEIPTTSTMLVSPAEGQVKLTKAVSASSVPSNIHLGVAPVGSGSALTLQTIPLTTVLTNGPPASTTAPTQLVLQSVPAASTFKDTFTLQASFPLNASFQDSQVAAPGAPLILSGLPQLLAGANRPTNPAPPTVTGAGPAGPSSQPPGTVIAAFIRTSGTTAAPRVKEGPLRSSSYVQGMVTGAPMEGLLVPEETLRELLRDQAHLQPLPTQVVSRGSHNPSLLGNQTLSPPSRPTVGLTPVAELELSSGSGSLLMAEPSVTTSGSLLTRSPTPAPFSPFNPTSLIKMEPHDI
Sequence of CRX (O43186 whole entry): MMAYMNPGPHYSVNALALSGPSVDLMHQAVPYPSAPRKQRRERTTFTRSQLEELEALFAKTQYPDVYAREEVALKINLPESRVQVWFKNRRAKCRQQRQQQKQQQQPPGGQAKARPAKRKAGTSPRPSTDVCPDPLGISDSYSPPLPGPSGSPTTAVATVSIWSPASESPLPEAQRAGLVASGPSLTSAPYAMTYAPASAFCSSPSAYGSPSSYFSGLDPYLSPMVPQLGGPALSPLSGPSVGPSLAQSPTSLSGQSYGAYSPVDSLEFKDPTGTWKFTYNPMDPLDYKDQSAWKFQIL
Sequence of ETV1 (P50549 whole entry): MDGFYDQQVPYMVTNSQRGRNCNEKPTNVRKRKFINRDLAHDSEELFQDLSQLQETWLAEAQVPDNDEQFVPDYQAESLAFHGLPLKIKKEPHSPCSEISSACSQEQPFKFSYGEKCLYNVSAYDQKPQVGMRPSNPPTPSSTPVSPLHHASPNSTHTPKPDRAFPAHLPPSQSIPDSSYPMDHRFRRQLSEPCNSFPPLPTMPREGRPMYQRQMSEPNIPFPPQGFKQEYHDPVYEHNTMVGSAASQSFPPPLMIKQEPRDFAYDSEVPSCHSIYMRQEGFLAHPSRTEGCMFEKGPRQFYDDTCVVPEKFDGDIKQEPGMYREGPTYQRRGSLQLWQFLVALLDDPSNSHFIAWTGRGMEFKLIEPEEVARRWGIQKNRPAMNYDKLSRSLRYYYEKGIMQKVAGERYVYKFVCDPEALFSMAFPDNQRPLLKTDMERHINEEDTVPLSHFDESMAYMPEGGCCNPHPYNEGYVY
Sequence of HSF1 (Q00613 whole entry): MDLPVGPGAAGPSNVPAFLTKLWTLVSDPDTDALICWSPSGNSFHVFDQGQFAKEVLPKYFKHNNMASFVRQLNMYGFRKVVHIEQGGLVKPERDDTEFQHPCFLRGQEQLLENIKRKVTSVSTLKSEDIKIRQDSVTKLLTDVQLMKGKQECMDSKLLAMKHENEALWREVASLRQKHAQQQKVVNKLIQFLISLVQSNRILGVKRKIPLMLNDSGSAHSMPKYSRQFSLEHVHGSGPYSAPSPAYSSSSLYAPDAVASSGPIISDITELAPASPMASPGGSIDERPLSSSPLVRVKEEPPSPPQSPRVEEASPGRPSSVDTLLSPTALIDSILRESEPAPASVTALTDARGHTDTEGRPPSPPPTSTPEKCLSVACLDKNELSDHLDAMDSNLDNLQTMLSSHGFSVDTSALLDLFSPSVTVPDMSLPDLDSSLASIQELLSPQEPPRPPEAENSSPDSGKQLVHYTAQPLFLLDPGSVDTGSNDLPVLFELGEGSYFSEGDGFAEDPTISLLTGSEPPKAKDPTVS
Sequence of ETV6 (P41212 whole entry): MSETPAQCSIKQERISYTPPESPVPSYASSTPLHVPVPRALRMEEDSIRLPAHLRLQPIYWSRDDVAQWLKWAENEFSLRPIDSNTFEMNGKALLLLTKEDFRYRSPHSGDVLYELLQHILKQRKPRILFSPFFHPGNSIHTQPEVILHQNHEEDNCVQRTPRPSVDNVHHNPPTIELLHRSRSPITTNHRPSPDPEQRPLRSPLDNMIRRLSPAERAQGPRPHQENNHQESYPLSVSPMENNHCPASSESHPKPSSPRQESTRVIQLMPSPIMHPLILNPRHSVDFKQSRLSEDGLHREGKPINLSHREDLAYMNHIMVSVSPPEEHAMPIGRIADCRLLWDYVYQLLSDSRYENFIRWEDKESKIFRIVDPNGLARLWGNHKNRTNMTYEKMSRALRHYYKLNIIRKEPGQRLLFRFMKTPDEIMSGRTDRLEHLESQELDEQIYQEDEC
Sequence of ETV5 (P41161 whole entry): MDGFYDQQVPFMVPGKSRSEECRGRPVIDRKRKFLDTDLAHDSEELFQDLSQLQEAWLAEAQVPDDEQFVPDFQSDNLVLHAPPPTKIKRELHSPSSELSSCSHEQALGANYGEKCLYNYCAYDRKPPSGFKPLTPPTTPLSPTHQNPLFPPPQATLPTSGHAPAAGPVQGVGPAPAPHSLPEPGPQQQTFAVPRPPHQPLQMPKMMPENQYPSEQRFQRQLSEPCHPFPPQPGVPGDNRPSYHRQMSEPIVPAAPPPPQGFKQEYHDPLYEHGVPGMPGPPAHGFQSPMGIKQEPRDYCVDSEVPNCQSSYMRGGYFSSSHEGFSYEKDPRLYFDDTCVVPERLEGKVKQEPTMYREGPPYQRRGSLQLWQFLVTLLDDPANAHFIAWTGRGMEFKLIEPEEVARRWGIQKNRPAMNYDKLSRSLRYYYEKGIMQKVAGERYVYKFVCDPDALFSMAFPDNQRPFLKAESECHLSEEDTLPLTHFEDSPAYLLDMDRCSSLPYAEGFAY

ACTCTC
binding signal (FEV): 1.42 fold enrichment (6-mer frequency, TF over GST control) | binding signal (ETV5): 1.42 fold enrichment (6-mer frequency, TF over GST control) | binding signal (HSF1): 1.55 fold enrichment (6-mer frequency, TF over GST control) | binding signal (SPIC): 1.47 fold enrichment (6-mer frequency, TF over GST control) | binding signal (ELF4): 1.49 fold enrichment (6-mer frequency, TF over GST control) | binding signal (ELK4): 1.55 fold enrichment (6-mer frequency, TF over GST control) | binding signal (ETV2): 1.39 fold enrichment (6-mer frequency, TF over GST control) | binding signal (ELF3): 1.88 fold enrichment (6-mer frequency, TF over GST control) | binding signal (CRX): 1.31 fold enrichment (6-mer frequency, TF over GST control) | binding signal (ETV1): 1.53 fold enrichment (6-mer frequency, TF over GST control) | binding signal (ERF): 1.42 fold enrichment (6-mer frequency, TF over GST control) | binding signal (ETV3L): 1.49 fold enrichment (6-mer frequency, TF over GST control) | binding signal (ETS2): 1.48 fold enrichment (6-mer frequency, TF over GST control) | binding signal (SPDEF): 1.45 fold enrichment (6-mer frequency, TF over GST control) | binding signal (ETV7): 1.27 fold enrichment (6-mer frequency, TF over GST control) | binding signal (ELF5): 1.37 fold enrichment (6-mer frequency, TF over GST control) | binding signal (ETV3): 1.5 fold enrichment (6-mer frequency, TF over GST control) | binding signal (ETV6): 1.33 fold enrichment (6-mer frequency, TF over GST control)
